Compounds without any hit were thinned out: in the full panel of roughly 83,000, 20% have a hit.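 Step 1: grow cells in 96-well plates. Step 2: add test compound at a single concentration. Step 3: incubate 48 h. Step 4: record percent growth.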 Active and inactive are the calls of the source. The calls were made as follows: active = growth percent below 10; inactive = the rest.
test system: MDA-MB-468 breast; test: NCI-60 one-dose screen, 48 h (100 = growth as untreated, 0 = no growth, -100 = all killed); details: 10 µM unless noted

Row | SMILES | growth
1 | CCCCn1sc(=O)n(Cc2ccc(CNC(=O)OCc3ccc4c(Br)cc(Br)c(O)c4n3)cc2)c1=O | 27.3% (inactive)
2 | COc1ccc2c(c1OC)CO[C@@H]2[C@H]1c2c(cc3c(c2OC)OCO3)CCN1S(=O)(=O)c1cn(C)cn1 | 17.4% (inactive)
3 | CC(C)n1nc(C#Cc2cccc(O)c2)c2c(N)ncnc21 | -44.2% (active)
4 | O=C(CCCl)OCCOc1ccccc1 | 107% (inactive)
5 | CN1CCN(c2nc(-c3csc(-c4ccccc4)n3)cc3ccccc23)CC1 | -71.9% (active)
6 | CCCCN(CCCC)c1ccc(C(=N)c2ccc(N(C)C)cc2)cc1 | -76.5% (active)
7 | COc1ccc(-c2cc(-c3cc(OC)c(OC)c(OC)c3)c(C#N)c(=O)n2CCCCCC(=O)NO)cc1 | 97.4% (inactive)
8 | Cc1ccc2oc(=O)cc(C3c4ccc([nH]4)C(c4cc(=O)oc5ccc(C)cc45)c4ccc([nH]4)C(c4cc(=O)oc5ccc(C)cc45)c4ccc([nH]4)C(c4cc(=O)oc5ccc(C)cc45)c4ccc3[nH]4)c2c1 (stereo not drawn) | -28.6% (active)
9 | COc1ccc(/C=C/C(=O)c2ccc(NC(=O)CSc3nnc(-c4cc(OC)c(OC)c(OC)c4)o3)cc2)cc1 | -60.5% (active)
10 | NCCCCCNc1noc(Cc2c[nH]c3cc(Br)ccc23)n1 | 4.11% (active)
11 | c1ccc2cc(C[n+]3ccn(CCCCCCCCCCn4cc[n+](Cc5ccc6ccccc6c5)c4)c3)ccc2c1 | -28.3% (active)
12 | COc1cc(Cn2c(-c3nonc3N)nc3ccccc32)ccc1C | 40.9% (inactive)
13 | CC1OC(O[C@H]2/C=C/C=C/C=C/C=C/C=C/C=C/C=C/[C@H](C)[C@@H](O)[C@@H](C)[C@H](C)OC(=O)CC(O)CC(O)CCC(O)C(O)CC(O)C[C@]3(O)C[C@H](O)C(C(=O)O)C(C2)O3)C(O)[C@H](N)C1O (stereo partly drawn) | 83.3% (inactive)
